FAS TE block – blocks the thioesterase domain of human fatty acid synthase; P49327; recombinant FAS-TE, OMFH fluorogenic substrate, fluorescence endpoint; inhibition, % at 15 µM; 360,000 compounds, 0.67% hits; AID 602261;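 active = compounds whose normalised, plate-corrected inhibition of enzyme fluorescence in the single-dose primary screen is 50% or more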
Target sequence (P49327 whole entry, looked up, the tested form may be a part): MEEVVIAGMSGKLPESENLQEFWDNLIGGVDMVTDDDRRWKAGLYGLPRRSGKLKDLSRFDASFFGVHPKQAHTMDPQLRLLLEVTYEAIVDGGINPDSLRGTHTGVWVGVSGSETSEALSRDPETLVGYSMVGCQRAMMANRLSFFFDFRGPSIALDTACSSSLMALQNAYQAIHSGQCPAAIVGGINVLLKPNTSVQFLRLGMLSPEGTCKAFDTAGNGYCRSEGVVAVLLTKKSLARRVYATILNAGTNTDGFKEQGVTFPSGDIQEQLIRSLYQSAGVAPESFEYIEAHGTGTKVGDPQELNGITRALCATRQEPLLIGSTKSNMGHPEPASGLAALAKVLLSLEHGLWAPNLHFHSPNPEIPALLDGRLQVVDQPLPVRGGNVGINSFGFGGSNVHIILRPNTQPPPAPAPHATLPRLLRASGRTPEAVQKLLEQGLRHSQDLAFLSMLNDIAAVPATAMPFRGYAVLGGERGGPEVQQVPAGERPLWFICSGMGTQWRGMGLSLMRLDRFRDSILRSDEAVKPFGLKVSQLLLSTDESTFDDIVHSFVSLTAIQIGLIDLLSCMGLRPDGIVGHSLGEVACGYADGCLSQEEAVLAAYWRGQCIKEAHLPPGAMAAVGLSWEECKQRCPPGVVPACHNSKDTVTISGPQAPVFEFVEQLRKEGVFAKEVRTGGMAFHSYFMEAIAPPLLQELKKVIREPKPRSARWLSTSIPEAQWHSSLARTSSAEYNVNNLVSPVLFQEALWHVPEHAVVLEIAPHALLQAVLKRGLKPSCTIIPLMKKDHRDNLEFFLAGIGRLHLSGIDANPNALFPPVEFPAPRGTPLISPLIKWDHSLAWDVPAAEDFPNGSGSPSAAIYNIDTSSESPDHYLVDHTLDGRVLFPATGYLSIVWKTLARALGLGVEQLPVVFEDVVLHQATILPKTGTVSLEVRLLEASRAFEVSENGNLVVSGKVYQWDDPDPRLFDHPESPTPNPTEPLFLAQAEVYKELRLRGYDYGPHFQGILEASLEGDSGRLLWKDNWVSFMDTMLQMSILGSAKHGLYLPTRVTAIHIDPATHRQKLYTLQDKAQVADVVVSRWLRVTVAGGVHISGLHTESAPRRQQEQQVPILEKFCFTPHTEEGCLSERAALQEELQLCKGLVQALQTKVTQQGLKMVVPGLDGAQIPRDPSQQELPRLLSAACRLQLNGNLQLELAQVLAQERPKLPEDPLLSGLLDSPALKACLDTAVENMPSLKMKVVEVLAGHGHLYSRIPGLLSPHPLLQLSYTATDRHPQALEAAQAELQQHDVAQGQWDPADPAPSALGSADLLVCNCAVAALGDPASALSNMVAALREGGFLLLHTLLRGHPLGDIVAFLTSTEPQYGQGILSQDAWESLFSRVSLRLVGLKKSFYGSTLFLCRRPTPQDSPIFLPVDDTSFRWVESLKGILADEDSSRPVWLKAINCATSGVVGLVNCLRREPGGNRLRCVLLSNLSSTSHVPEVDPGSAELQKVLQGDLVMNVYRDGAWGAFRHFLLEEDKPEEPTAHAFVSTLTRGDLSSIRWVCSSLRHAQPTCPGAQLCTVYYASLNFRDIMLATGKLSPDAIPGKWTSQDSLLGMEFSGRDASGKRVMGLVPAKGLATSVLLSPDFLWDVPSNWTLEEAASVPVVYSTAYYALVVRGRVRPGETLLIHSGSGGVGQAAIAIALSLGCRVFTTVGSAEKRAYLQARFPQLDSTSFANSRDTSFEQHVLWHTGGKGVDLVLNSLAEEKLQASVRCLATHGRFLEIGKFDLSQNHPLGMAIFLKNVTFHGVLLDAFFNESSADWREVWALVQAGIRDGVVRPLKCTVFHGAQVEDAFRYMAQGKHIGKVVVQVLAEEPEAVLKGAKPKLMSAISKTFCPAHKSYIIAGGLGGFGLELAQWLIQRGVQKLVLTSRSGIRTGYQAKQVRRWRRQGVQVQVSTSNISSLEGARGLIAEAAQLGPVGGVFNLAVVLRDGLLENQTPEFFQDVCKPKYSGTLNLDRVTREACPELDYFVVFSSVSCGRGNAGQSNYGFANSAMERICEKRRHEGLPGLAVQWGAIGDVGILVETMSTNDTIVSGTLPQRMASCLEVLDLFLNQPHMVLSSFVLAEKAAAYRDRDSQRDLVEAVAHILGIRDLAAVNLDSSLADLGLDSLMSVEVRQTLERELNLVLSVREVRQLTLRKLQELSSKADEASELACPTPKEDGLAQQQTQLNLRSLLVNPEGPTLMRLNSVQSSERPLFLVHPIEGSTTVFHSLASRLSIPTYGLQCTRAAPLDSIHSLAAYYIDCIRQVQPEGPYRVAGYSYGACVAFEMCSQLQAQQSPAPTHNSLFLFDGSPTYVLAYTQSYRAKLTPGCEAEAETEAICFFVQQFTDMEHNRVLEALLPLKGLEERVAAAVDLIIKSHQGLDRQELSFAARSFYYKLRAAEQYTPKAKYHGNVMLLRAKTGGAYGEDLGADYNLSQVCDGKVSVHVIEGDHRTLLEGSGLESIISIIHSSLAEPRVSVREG
Myeloid diff MLP – compounds promoting myeloid differentiation; ER-HoxA9 myeloid progenitors, lysozyme-GFP differentiation, flow cytometry; calls only at 10 µM; 360,000 compounds, 1% hits; AID 624256;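 active = normalized GFP-positive differentiation at or above the plate's own cutoff, the solvent-only control mean plus 3 SD; inconclusive = no clear call, values can overlap the other calls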;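 also: cells exposed to compound for four days before flow analysis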
MPTP block – permeability transition pore inhibition; isolated mouse mitochondria, Ca2+ swelling absorbance, 30 min; inhibition, % at 10 µM; 360,000 compounds, 1.4% hits;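 active = inhibition of 50% or more, scaled per plate between neutral and stimulator controls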
GRIN3A LBD mod – modulates the human NR3A ligand-binding domain; 340,000 compounds, 2.5% hits; NR3A LBD differential scanning fluorimetry, Tm shift; 0% = protein alone, 100% = glycine-bound protein; Tm shift relative to glycine control, % at 25 µM;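 active = melting temperature shift of at least 10% of the positive control shift, at one fixed dose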
rCAG RNA binder – binds r(CAG) RNA repeats. r(CAG) RNA repeat, TO-PRO-1 dye displacement fluorescence. inhibition, % at 3 µM. 370,000 compounds, 1.3% hits. AID 651821;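 active = inhibition above the plate cutoff, the mean of all test compounds on that plate plus 3 SD, cut at about 35% in these data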;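 also: higher means more dye released from RNA so lower well fluorescence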
Rh123 counter – Rhodamine 123 counter-screen of mitochondrial pore hits | shares compounds with MPTP block | isolated mitochondria, membrane potential, Rhodamine 123 fluorescence | inhibition, % at 10 µM | 5,000 compounds, 78% hits | AID 624504; in the data active = inhibition above about 22%
MPTP swell DR – MPTP inhibition, dose response swelling confirmation; shares compounds with MPTP block; isolated mitochondria swelling, absorbance; IC50, µM; 780 compounds, 58% hits; in the data active = IC50 below about 20 µM
MPTP cs DR – MPTP inhibitor counter-screen activity, dose response; shares compounds with MPTP block; 780 compounds, 49% hits; IC50, µM; isolated mitochondria counterscreen, fluorescence read-out; in the data active = IC50 below about 80 µM
A number is an active result; . = inactive; ? = inconclusive; / = no result given; + = active, no number. This is a sample that favours compounds with a hit; in the whole collection about 5.7% have one here.

SMILES	FAS TE block	Myeloid diff MLP	MPTP block	GRIN3A LBD mod	rCAG RNA binder	Rh123 counter	others
Cc1nn(-c2ccccc2)c2ncc(C(=O)c3cc(Cl)ccc3O)cc12	.	.	62.1	.	.	83.0
COC(=O)[C@H](C(C)C)N1Cc2nnn(Cc3ccccc3)c2C=CS1(=O)=O	/	/	/	/	.	/
Cc1ccc(NC(=O)COc2ccccc2CNC(C)(C)CC(C)(C)C)cc1	.	.	50	.	.	34
CC1=NN(c2ccc(C)cc2)C(=O)/C1=C\C=C\c1ccccc1	.	.	.	.	.	/
COC(=O)[C@]12C[C@H](CC(=O)N3CCCCC3)C(=O)N(CCC3=CCCCC3)C1=C[C@H](C1CCCC1)O[C@@H]2C	/	/	/	/	.	/
C=CCN1[C@@H](C)[C@H](c2ccccc2)Oc2cccc(NCCc3ccccc3)c2S1(=O)=O	/	/	/	/	.	/
CN(C)c1cc[n+](CC(=O)Nc2ccc(Oc3ccccc3)cc2)cc1	.	.	70	.	.	56
FC(F)Sc1ccc(NC(=S)NC(c2ccccc2)c2ccccc2)cc1	.	.	98.4	28.0	.	63.4
O=C(Nc1ccc(Cl)c(Cl)c1)OCc1cccnc1	.	.	90	.	.	95
O=C(NCCCSc1ccccc1)c1cc(Br)ccc1O	.	.	75	.	.	86
Cc1ccc(Cl)cc1NC(=S)NCc1cccn1C	.	.	64	.	.	47
COC(=O)c1cc(S(=O)(=O)N2CCN(c3cccc(C(F)(F)F)c3)CC2)cn1C	/	/	/	/	.	/
COC[C@@H](O)[C@H]1OCc2cc(OC)ccc2[C@@H]1/C=C/c1ccccc1	/	/	/	/	.	/
CC1CCN(CCCCOc2ccc(C(C)(C)C)cc2)CC1	.	.	54	.	.	.	MPTP swell DR=6.8;MPTP cs DR=13
CCc1sc(C(=O)Nc2nc(-c3ccccn3)cs2)cc1C	.	.	68	.	/	.
CCOC(=O)c1c(C)[nH]c(C(=O)N/N=C\c2ccccc2O)c1C	.	/	69	17	.	66
COc1cccc(NC(=O)Cn2cc(C=O)c3ccccc32)c1	.	.	.	.	.	/
CN(C)CCNc1nc(Oc2cccc(F)c2)c2sccc2n1	.	.	.	/	.	/
Cc1nn(CCC(=O)NNC(=S)Nc2ccc(Cl)cc2)c(C)c1[N+](=O)[O-]	.	.	.	.	.	/
O=C1CNC(=S)N1Cc1ccccc1	.	.	.	.	.	/
O=C(Nc1cccc(Cl)c1)N(CCN1CCOCC1)Cc1cccc(Cl)c1	.	.	85.1	.	.	91.3
CCOC(=O)c1sc(NC(=O)CSc2nc(-c3ccco3)cc(C(F)(F)F)n2)c(C#N)c1C	.	.	84	.	.	.	MPTP swell DR=4;MPTP cs DR=<2.5
COc1ccc(C(=O)OC2CCCCC2CN(C)C)cc1 (stereo not drawn)	.	.	.	.	.	/
Cc1cc(/C=C2\SC(=S)N(C)C2=O)c(C)n1-c1ccccc1O	.	+	92	.	.	67
O=C(CNc1cccc2ccccc12)N/N=C/c1ccc([N+](=O)[O-])o1	.	.	.	.	.	/
SMILES	FAS TE block	Myeloid diff MLP	MPTP block	GRIN3A LBD mod	rCAG RNA binder	Rh123 counter	others
O=C(Nc1cccc(Cl)c1)N(CCN1CCOCC1)Cc1ccccc1F	.	.	79.2	.	.	77.3
C[C@@H]1CN([C@H](C)CO)C(=O)c2cc(NS(=O)(=O)c3ccccc3)ccc2O[C@@H](C)CCCCO[C@@H]1CN(C)Cc1ccc(Cl)c(Cl)c1	/	/	/	/	.	/
Nn1c(SCC(=O)Nc2ccc(C(=O)O)cc2)nnc1-c1ccco1	/	/	/	/	.	/
O=C(NCc1cccs1)c1ccccc1	.	.	.	.	.	/
Oc1ccccc1CNc1cnc2ccccc2c1	.	.	70.8	.	.	59.0
O=C(CCc1nnc2ccc(NCc3ccco3)nn12)N1CCN(c2ccccc2F)CC1	.	?	.	.	.	/
O=C(NNC(=O)c1cccnc1)Nc1ccc([N+](=O)[O-])cc1	.	.	102	.	.	102
O=C(CSc1nnc(-c2ccccc2)n1-c1ccc(Cl)cc1)Nc1cccc2ccccc12	/	/	/	/	.	/
CCn1c(SCC(=O)NN=Cc2c[nH]c3ccccc23)nc2ccccc21	/	/	/	/	.	/
CC(C)c1ccc(NC(=O)N(CCc2nc3ccccc3[nH]2)C2CCCC2)cc1	.	.	58	.	.	81
CCOP(=O)(OCC)C(NC(=O)Nc1ccc(Cl)cc1)c1ccccc1 (stereo not drawn)	.	.	.	.	.	/
Cc1cccc(-c2nsc(SCC(=O)Nc3ccc4c(c3)OCO4)n2)c1	.	.	54	.	.	65
Cc1ccc(/C=C/C(O)=C2/C(=O)N(C)C3(C)CC2c2ccccc2O3)cc1 (stereo not drawn)	.	.	.	.	.	/
Cc1cc(NC(=O)c2cc3cccc([N+](=O)[O-])c3[nH]2)ccc1F	.	.	83	29	.	69
O=C(Nc1ccc([N+](=O)[O-])cc1)N1CCCCC1	.	.	94.2	.	.	92.9
O=C(NCC1CCCO1)c1cccc(NC(=O)c2ccc(Br)cc2)c1 (stereo not drawn)	.	.	.	.	.	/
NS(=O)(=O)c1ccc(CCNCc2cc(Br)ccc2OCc2ccccc2F)cc1	.	.	78	.	.	66
Cc1cc(=O)n(C)c(=O)n1CCCCCCOc1cccc([N+](=O)[O-])c1	.	.	57.1	.	.	20.5
CC1CCC(NC(=O)c2cccc(S(=O)(=O)N3CCN(C)CC3)c2)CC1 (stereo not drawn)	.	.	.	.	.	/
Fc1ccc(-c2nc(-c3cccs3)[nH]c2-c2ccc(F)cc2)cc1	.	.	77	19	.	74
COc1ccc(NS(=O)(=O)c2cccc(C(=O)NNC(=O)c3ccc(NC(C)=O)cc3)c2)cc1	.	/	.	.	.	/
Clc1ccc2c(N/N=C/c3cccc(Br)c3)ccnc2c1	.	.	62	15	.	94
CSc1nc(Cl)c(Cc2ccc(OC(C)C)cc2)c(N(C)C)n1	.	.	59.5	.	.	.	MPTP swell DR=.;MPTP cs DR=35.2
CCc1ccc(Nc2n[n+](-c3ccccc3)c(-c3ccc(N(CC)CC)cc3)s2)cc1	.	/	95.5	.	.	113.6

From PubChem BioAssay
